Reference: article PMC4552634, “A New Set of Chemical Starting Points with Plasmodium falciparum Transmission-Blocking Potential for Antimalarial Drug Discovery” (PLoS ONE, 2015)
Out of some 13,000 compounds screened, about 3,200 (25%) showed an effect of 50% or more. The list shows a part of the results.

Each molecule was assayed on P. falciparum stage V gametocytes. Conditions: 48 h, 5 µM; inhibitor.
Parameters: BacTiter-Glo ATP luminescence viability of purified stage V gametocytes in 384-well plates, per cent inhibition versus DMSO

| Structure (SMILES) | % Inhibition [%] |
| --- | --- |
| O=C(Nc1ccc(Cl)c(C(F)(F)F)c1)Nc1ccc(Cl)c(C(F)(F)F)c1 [TCMDC-137559] | -42.31 |
| CCOc1cc(C)ccc1C1CCN(CCCCNC(=O)c2coc(-c3ccc(Cl)cc3)c2)CC1 [TCMDC-138530] | -52.9 |
| COc1ccc2ncc(F)c(CCN3CC(O)C(CNCc4ccc5ccccc5c4)C3)c2n1 (stereo not drawn) [TCMDC-136528] | 43.95 |
| CC1CN(CCCn2c3ccccc3c3ccc(C(=O)CCCN(C)C)cc32)CC(C)N1 (stereo not drawn) [TCMDC-137742] | 88.42 |
| O=C(NCCCCN1CCN(c2cccc3c2OCCO3)CC1)c1ccc(NC(=O)c2cc(Cl)cc(Cl)c2)cc1 [TCMDC-138222] | -31.39 |
| O=C(Cc1cccc(Cl)c1)Nc1ccc(N2CCC(NCc3ccc4ncccc4c3)CC2)cc1 [TCMDC-124660] | 24.81 |
| CC(=O)Nc1ccc(CN2CCC(NC(=O)c3ccc(-c4cccc(C(F)(F)F)c4)s3)CC2)cc1 [TCMDC-134332] | 3.235 |
| CN(C)CCNC(=O)c1cc2c(-c3ccc(Cl)cc3)nn(C)c2s1 [TCMDC-123580] | -36.25 |
| COc1ccc(-c2cccc(NC(=O)c3cccc(Cl)c3)c2)cc1CNC(C)C [TCMDC-133340] | -37.98 |
| c1ccc(-c2[nH]c3ccccc3c2CN2CCC(N3CCCCC3)CC2)nc1 [TCMDC-141636] | 54.53 |
| CC(C)CCN1CCC(Oc2ccc(NC(=O)c3ccccc3)cc2Cl)CC1 [TCMDC-133977] | 11.22 |
| c1cc(CN2CCN(c3ccncc3)CC2)cc(-c2cccc(-c3nc4ccccc4[nH]3)c2)c1 [TCMDC-132923] | 40.29 |
| CC(=O)c1c(C)[nH]c(C(=O)Nc2ccc(-c3nc4ccc(C)cc4s3)cc2)c1C [TCMDC-124493] | 55.35 |
| CN1CCN(c2ccc(Cl)cc2NC(=O)C2COc3ccccc3O2)CC1 (stereo not drawn) [TCMDC-124321] | 9.444 |
| O=C(Nc1cccc(CN2CCCN(Cc3ccc4c(c3)OCO4)CC2)c1)c1ccc(-c2ccccc2)cc1 [TCMDC-134593] | -55.86 |
| O=C(Nc1ccc(OC2CCN(Cc3ccc(F)cc3)CC2)c(Cl)c1)c1ccoc1 [TCMDC-133744] | 29.48 |
| O=C(Cc1cccs1)NCC(c1ccccc1Cl)c1c[nH]c2ccccc12 (stereo not drawn) [TCMDC-125062] | 59.09 |
| O=C(NCCc1ccccc1)N(Cc1cccc(-c2ccc(CNC3CCCC3)cc2)c1)C1CCN(Cc2ccccc2)CC1 [TCMDC-140618] | 99.39 |
| CC(C)c1sc(N2CCN(C)CC2)nc1C(=O)Nc1cccc2c1CCCC2 [TCMDC-134303] | -19.32 |
| CCCCCCN(CCCCCC)CC(O)c1cc(-c2ccc(Cl)cc2)nc2c(C)cc(C)cc12 (stereo not drawn) [TCMDC-125503] | -72.43 |
| Cc1cccc2nc(-c3ccc(-c4cccc(CNCc5cccc(N)c5)c4)s3)[nH]c12.O=C(O)C(F)(F)F [TCMDC-132936] | -17.71 |
| CC1(C)C(=O)Nc2ccc3c(c21)CC1SC(=O)NN=C31 (stereo not drawn) [TCMDC-131539] | 68.11 |

| Structure (SMILES) | % Inhibition [%] |
| --- | --- |
| O=C1COc2cc(Cl)c(CNC3CCN(CCc4ccnc5c(F)cc(F)cc45)CC3)nc2N1 [TCMDC-141732] | -3.632 |
| Cc1ccc(Cn2cnc3cc(C(=O)Nc4ccc(-c5cccc(CN(C)C)c5)cc4)ccc3c2=O)o1 [TCMDC-132366] | 91.1 |
| CN(Cc1ccccc1)C1CCN(c2cc(NC(=O)c3cccc(F)c3)ccn2)CC1 [TCMDC-135000] | -5.844 |
| COc1ccc(CCN(Cc2cccs2)C(=O)c2cc3sccc3n2C)cc1OC [TCMDC-123572] | 18.98 |
| COc1ccc(C(=O)C2CC2CN2CC=C(c3c(C)[nH]c4ccccc34)CC2)cc1 (stereo not drawn) [TCMDC-136872] | 7.556 |
| O=C(COc1ccccc1)NC1CCN(c2ccnc3cc(Cl)ccc23)C1 (stereo not drawn) [TCMDC-133669] | -12.2 |
| O=[N+]([O-])c1cccc(NC(=S)N2CCCN(Cc3ccc(Cl)cc3Cl)CC2)c1 [TCMDC-141017] | 68.72 |
| CCC1(CC)N=C(N)N=C(N)N1OCc1ccc(Cl)c(Cl)c1 [TCMDC-131656] | 33.88 |
| COc1cc2nccc(Nc3ccc(Oc4ccccc4)cc3)c2cc1OC.Cl [TCMDC-131917] | -23.95 |
| CCOC(=O)c1ccc(N2CCN(CCCNC(=O)/C(=C/C=C/c3cc4cc(Cl)c(Cl)cc4[nH]3)OC)CC2)cc1 [TCMDC-139306] | -53.61 |
| CN(Cc1ccc(-c2ccc(C(F)(F)F)cc2)cc1)C(=O)Cn1c(CCc2cccc(F)c2F)cc(=O)c2ccc(OCCCN3CCCCC3)cc21 [TCMDC-141377] | 112.1 |
| Nc1c(Cl)cc(C(O)CNCCCCCCOCCc2ccc(O)cc2)cc1Cl (stereo not drawn) [TCMDC-132086] | 21.31 |
| COc1ccc(N2C(=O)C3C(C2=O)C2(C)c4ccccc4C3(C)c3ccccc32)c([N+](=O)[O-])c1 (stereo not drawn) [TCMDC-125621] | 9.788 |
| CCc1cccc(C)c1-n1nc(-c2cc(C(C)(C)C)oc2C)cc1N [TCMDC-134028] | 9.67 |
| CCNc1cc(C(=O)N[C@@H](Cc2ccccc2)[C@H](O)CNC(C)(C)CC(C)(C)C)c(F)c(N2CCCCS2(=O)=O)c1 [TCMDC-135166] | -2.474 |
| Cc1cc2ccc(/C=C/C(=O)NC3CCC(CCN4CCc5ccc(C#N)cc5CC4)CC3)cc2[nH]1 (stereo not drawn) [TCMDC-139668] | -29.35 |
| Cc1cccc2nc(-c3ccc(-c4ccc(CNCCNC(=O)c5ccnn5C)cc4)cc3)[nH]c12.O=C(O)C(F)(F)F [TCMDC-133017] | 85.49 |
| Cc1nc2ccc(NC(=O)c3cc(S(=O)(=O)N(C)C)ccc3Cl)cc2s1 [TCMDC-124375] | 38.91 |
| Cc1nc(SCC(=O)N2CCCC2=O)c2c(C)c(C)sc2n1 [TCMDC-123558] | 5.306 |
| COc1cccc(C(=O)NC(C=Cc2ccccc2)c2cc(Cl)c3cccnc3c2O)c1 (stereo not drawn) [TCMDC-125550] | 112.7 |
| COc1ccccc1CNc1ccnc(N2CC(Oc3ccc(F)cc3)C2)n1 [TCMDC-135118] | 57.67 |
| COc1cc(C)ccc1S(=O)(=O)N1CCCCC(c2ccc(C(F)(F)F)cc2)=N1 [TCMDC-134533] | 19.73 |

| Structure (SMILES) | % Inhibition [%] |
| --- | --- |
| CC(=O)Nc1nc(C(=O)Nc2cccc(-c3ccc(-c4nc5cccc(C)c5[nH]4)s3)c2)cs1 [TCMDC-137132] | -23.79 |
| NC[C@H](CC1CCCCC1)NC(=O)c1ccc(-c2ccnc3[nH]ccc23)s1 [TCMDC-134150] | 38.45 |
| O=C(Nc1cccc(CN2CCCN(Cc3ncc[nH]3)CC2)c1)c1ccc2ccccc2c1 [TCMDC-141856] | 45.36 |
| COc1ccccc1Nc1nc(C)cc(NCc2ccc(-n3ccnc3)cc2)n1 [TCMDC-133452] | 11.88 |
| CC(C)(C)c1cc(NC(=O)c2ccc(Cl)c([N+](=O)[O-])c2)cc(C(C)(C)C)c1 [TCMDC-125604] | 2.881 |
| COc1ccc(-c2cccc(NC(=O)c3ccc(Cl)cc3)c2)cc1CN1CCNCC1 [TCMDC-132601] | 95.75 |
| N#Cc1ccc(N[C@@H](CC2CCCCC2)C(=O)NCc2cc(Cl)cc(Cl)c2)c2ccccc12 [TCMDC-136626] | 13.09 |
| CCOc1ccc(-c2n[nH]c(C(F)(F)F)c2-c2ccccc2OC)c(O)c1 [TCMDC-124564] | -16.08 |
| NC(=O)N1CCN(Cc2ccc(Br)cc2)CC1 [TCMDC-137933] | 4.957 |
| CC(C)(C)c1ccc(NC(=O)c2cccc(CN3CCCN(CC4CCCCC4)CC3)c2)cc1 [TCMDC-135980] | -75.44 |
| COc1ccc(CNC(=O)c2cnc3cc(-c4c(C)noc4C)ccc3c2Nc2ccccc2C(C)(C)C)cc1.Cl [TCMDC-136367] | -23.94 |
| COc1cc(Nc2nccc(N3CCC(NC(=O)C4COc5ccccc5O4)C3)n2)cc(OC)c1OC (stereo not drawn) [TCMDC-133625] | -0.8923 |
| CC(C)CC(C)NC(=O)C1Cc2c([nH]c3ccc(F)cc23)C2(CCN(Cc3ccccc3)CC2)N1 (stereo not drawn) [TCMDC-141304] | -71.76 |
| CC(=O)c1c(Cc2ccccc2Cl)c[nH]c1C [TCMDC-125433] | -14.2 |
| Cc1[nH]c(C)c(-c2ccc(-c3ccc(Cl)cc3)cc2)c(=O)c1Cl [TCMDC-137416] | 50.46 |
| COc1cc(NC(=O)/C=C/c2cc(F)cc(F)c2F)cc(OCCN2CCN(CCN3CCOCC3)CC2)c1 [TCMDC-140930] | -13.83 |
| Cc1cccc2[nH]c(-c3ccc(-c4cccc(NC(=O)Nc5ccc(F)c(F)c5F)c4)cc3)nc12 [TCMDC-133234] | -5.873 |
| O=C(Nc1ccc(CCNCc2ccccc2)cc1)Nc1ccc(OC(F)(F)F)cc1 [TCMDC-141914] | -0.1841 |
| N=C1NC(=N)N(OCCCCCCON2C(=N)NC(=N)NC2C=Cc2ccccc2)C(C=Cc2ccccc2)N1 (stereo not drawn) [TCMDC-131602] | -13.97 |
| COc1cc(C(=O)NC2CCc3ccccc32)cc(Cl)c1OC (stereo not drawn) [TCMDC-124601] | 17.65 |
| CCc1cc(Br)c(CNCCCNc2cc(=O)c3ccccc3[nH]2)s1 [TCMDC-140745] | -24.29 |
| Cc1ccc(Cn2c(N3CCC(C(=O)NCc4cccs4)CC3)nc3ccccc32)cc1 [TCMDC-124400] | 16.64 |
